The full ranking holds about 110,000 compounds; the median of “z-score” is about -0.1, and the highest 2% start at about 2. The entries come from a sample that favours the highest values as a whole. The source made the active and inactive calls.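 The calls were made as follows: active = z-score in the third read window above 3 or below -3; inactive = the rest.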
molecular target: Metabotropic glutamate receptor 8 (Rattus norvegicus) (UniProt P70579); test: rat mGluR8 modulators via GIRK flux, primary screen, cell-based, thallium flux, HTS (AID 488969); details: HEK293 rat mGluR8, GIRK (G protein-gated inwardly rectifying potassium channel) thallium flux, FluoZin2; at 10 µM; stronger effect = higher value; submaximal glutamate (EC20) added with thallium
Sequence (P70579 whole entry, looked up): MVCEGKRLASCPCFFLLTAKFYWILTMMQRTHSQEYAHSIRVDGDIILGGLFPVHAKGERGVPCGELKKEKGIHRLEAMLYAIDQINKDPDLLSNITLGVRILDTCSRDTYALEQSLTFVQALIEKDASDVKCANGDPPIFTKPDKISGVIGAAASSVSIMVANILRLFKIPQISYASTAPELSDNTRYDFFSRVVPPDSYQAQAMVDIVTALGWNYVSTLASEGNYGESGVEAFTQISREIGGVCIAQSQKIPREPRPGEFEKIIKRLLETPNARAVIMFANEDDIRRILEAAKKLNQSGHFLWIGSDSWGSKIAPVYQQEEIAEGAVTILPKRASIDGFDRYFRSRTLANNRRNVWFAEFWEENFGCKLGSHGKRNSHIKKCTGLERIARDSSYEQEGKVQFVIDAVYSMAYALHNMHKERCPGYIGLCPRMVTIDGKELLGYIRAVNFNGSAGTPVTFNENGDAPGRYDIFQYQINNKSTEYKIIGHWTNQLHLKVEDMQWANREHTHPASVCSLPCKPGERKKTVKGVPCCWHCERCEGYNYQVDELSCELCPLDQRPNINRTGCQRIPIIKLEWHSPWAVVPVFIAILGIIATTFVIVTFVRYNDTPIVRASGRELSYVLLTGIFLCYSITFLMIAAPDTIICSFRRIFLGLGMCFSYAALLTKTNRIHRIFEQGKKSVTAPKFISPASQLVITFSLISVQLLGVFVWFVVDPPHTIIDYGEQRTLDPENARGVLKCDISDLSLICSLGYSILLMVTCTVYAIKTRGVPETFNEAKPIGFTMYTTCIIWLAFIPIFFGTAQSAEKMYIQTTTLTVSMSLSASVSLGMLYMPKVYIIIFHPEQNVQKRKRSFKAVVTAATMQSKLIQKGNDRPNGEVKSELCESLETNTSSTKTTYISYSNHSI

Structure (SMILES) | z-score
CCN=C1SC(C(=O)Nc2cccc(C)c2)CC(=O)N1CC (centres undefined) | -0.145
O=C(N/N=C\c1cn[nH]c1-c1ccccc1)c1cccnc1 | 0.0508
Cc1cccc(N2CCN(C(=O)c3ccoc3C)CC2)c1C | -0.311
CCOC(=O)c1c(N)sc(C(O)(C(F)(F)F)C(F)(F)F)c1-c1ccc(OC)cc1OC | -1.15
COc1ccc(CCCC(=O)NC2CCCCC2)cc1 | -0.301
Clc1ccc(C(c2ccccc2)N2CCNCC2)cc1 (centres undefined) | 2.16
CC1CCN(C(=O)CSc2nc3ccccc3c(=O)n2Cc2ccc3c(c2)OCO3)CC1 | 2.16
Cc1ccccc1OCC(=O)N1N=C(C(F)(F)F)CC1(O)C(C)(C)C (centres undefined) | 1.61
COc1cc(NC(=O)CN(C)Cc2ccc(OC(F)F)cc2)c(C)cc1[N+](=O)[O-] | -0.0913
NC(=O)c1ccsc1NC(=O)CSc1nc2ccccc2c(=O)n1CCCO | -0.109
CCOc1ccc(-c2nc(C#N)c(NCc3ccc4c(c3)OCO4)o2)cc1 | 0.406
O=C1Nc2ccccc2C12OCCCO2 | 0.489
FC(F)(F)c1cccc(NC(=S)NNC(=S)NCc2ccccc2)c1 | -0.388
CC(C)NC(=O)CSCc1c(Cl)cccc1Cl | -0.342
CC(=O)Nc1nc(=S)ss1 | 0.468
Cc1ccc2cc(S(=O)(=O)NCCCC(=O)O)ccc2c1 | -0.0725
CC(C)OC(=O)c1c(NS(=O)(=O)c2ccccc2)sc2c1CCCC2 | 12.3 (active)

Structure (SMILES) | z-score
CCN1CCN(C(c2ccc(OC)cc2)C(O)C(=O)c2c[nH]c3ccccc23)CC1 (centres undefined) | 0.0792
CCN1C(=O)/C(=C\c2ccc3c(c2)OCO3)C(C(=O)OC)=C1C | -0.35
CCC(C)c1ccc(O)c(NC(=O)c2ncn[nH]2)c1 (centres undefined) | -0.374
COc1ccc(CN(C(=O)CO/N=C/c2ccccc2)c2ccccc2C(=O)O)cc1 | -0.413
CC(=O)Nc1cccc2c1C(=O)NC2=O | 0.274
CCC(CC)c1nnc(NC(=O)Oc2ccccc2)s1 | -0.366
Cc1ccc(S(=O)(=O)NCCc2ccncc2)cc1 | -0.472
COc1cc2c(=O)n(CCCN3CCOCC3)c(=S)[nH]c2c(OC)c1OC | 2.07
CCn1c(SCC(N)=O)nnc1-c1ccc(S(=O)(=O)N2CCN(C)CC2)cc1 | -0.217
Cc1ccc(/C=C/C(=O)C2C(=O)c3ccccc3C2=O)cc1 | 0.871
Cc1c(O)nc(SCC(=O)Nc2ccc3c4c(cccc24)CC3)n(-c2ccccc2)c1=O | -0.768
O=C(NNC(=S)NC1CCCCC1)c1cccc(S(=O)(=O)Nc2ccccc2Cl)c1 | -0.537
CC1(C)CC(=O)c2c(noc2-c2ccccc2)C1 | 3.63 (active)
COC(=O)c1cccc(NC(=O)CCc2ccccc2)c1 | -0.143
CN1C(=O)NC(c2ccccc2)C2=C1CN(CCc1ccccc1)C2=O (centres undefined) | 0.0172
O=C(Oc1cccc([N+](=O)[O-])c1)c1cc(-c2ccccc2)nc2ccccc12 | 0.17
Cc1cc(C)c2[nH]c(=S)cc(C)c2c1 | 5.14 (active)

Reference: PubChem BioAssay AID488969 (Vanderbilt High Throughput Screening Facility, 2010)
